Among all 89,000 compounds or so, about 10 (0.01%) were called active. Roughly 10% stayed inconclusive and do not appear here. No stated cut-off is given here; in the data, active means activity change below about -37% (passing the limit was not always enough); inconclusive means no clear call, values can overlap the other calls; tested in A549 cells. The list is a sample of the results.

The nature of this experiment: blocks a specific stage of Vaccinia orthopoxvirus infection, primary screen, cell-based, single point (AID 1053133). The conditions noted are these: Vaccinia-infected cells, mCherry/Venus stage reporter fluorescence, stronger effect = lower value, concentration not given here; activity change (Venus): measured here: Venus reporter, other viral stage.
With `COCC#Cc1ccc([C@H]2[C@@H](CO)N3C(=O)CN(C(=O)C4CCCC4)C[C@@H]23)cc1`, the activity change (Venus) worked out at 10.7% and the activity change (mCherry) was 14.5% (inactive).

Turning to `CO[C@@H]1CN(C)C(=O)c2cc(NS(=O)(=O)Cc3ccccc3)ccc2OC[C@H](C)NC[C@H]1C`, the activity change (Venus) was 3.49% and the activity change (mCherry) is -2.28% (inactive).

`COc1ccc(NC(=O)N(C)C[C@H]2OCCCC[C@@H](C)Oc3ccc(NS(=O)(=O)c4ccc(F)cc4)cc3C(=O)N([C@H](C)CO)C[C@H]2C)cc1`: the activity change (Venus) was -16.7% and the activity change (mCherry) was -18% (inactive).

Turning to `O=C(C[C@@H]1CC[C@@H]2[C@H](COC[C@@H](O)CN2S(=O)(=O)c2cccc(Cl)c2)O1)N1CCOCC1`, the activity change (Venus) worked out at 10.1% and the activity change (mCherry) is 21.4% (inactive).

As for `O=C(C[C@@H]1CC[C@@H]2[C@H](COC[C@@H](O)CN2Cc2ccc(Cl)cc2)O1)NCc1ccccc1Cl`, the activity change (Venus) is -11.5% and the activity change (mCherry) is -7.35% (inactive).

`O=C(C[C@@H]1CC[C@@H]2[C@H](COC[C@H](O)CN2S(=O)(=O)c2ccccc2)O1)N[C@H]1CCN(Cc2ccccc2)C1`: the activity change (Venus) is -6.28% and the activity change (mCherry) is -10.6% (inactive).

As to `COc1cccc(NC(=O)Nc2ccc3c(c2)C(=O)N(C)C[C@H](OC)[C@@H](C)CN[C@@H](C)CO3)c1`, the activity change (Venus) was determined as 13.8% and the activity change (mCherry) was 1.34% (inactive).

`CCC(=O)Nc1ccc2c(c1)OC[C@@H](C)N(Cc1ccccc1OC)C[C@H](C)[C@H](OC)CN(C)C2=O`: the activity change (Venus) was -6.3% and the activity change (mCherry) is -3.87% (inactive).

`COc1ccccc1-c1ccc([C@H]2[C@@H](CO)N(CC3CC3)C23CN(S(C)(=O)=O)C3)cc1`: the activity change (Venus) was determined as 0.302% and the activity change (mCherry) was -10.8% (inactive).

Take `O=C(Nc1ccccc1F)N1CC(=O)N2[C@H](CO)[C@H](c3ccc(C#CC4CC4)cc3)[C@@H]2C1`: the activity change (Venus) is -0.75% and the activity change (mCherry) was -2.67% (inactive).

Source of the values: PubChem BioAssay AID1053133 (Broad Institute, 2014).
